Source: PubChem BioAssay
Integrin act MD: activates integrin-mediated alleviation for muscular dystrophy. Potency, µM (titrated, usually from 38.3 µM), inactives show at the top dose activation, hits mostly activators. alpha7betagal myoblasts, beta-gal FDG fluorescence, 48 h. hit rate 0.064% among 350,000;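 note: potency is the fitted concentration of half-maximal effect; 100% = response of the positive control SU9516; nearly all actives have a fitted effect of over 60% in size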
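Alpha7betagal+/- myoblasts (passage 13) were plated 16-24 hr, then exposed to compounds (1:260 dilution of DMSO stock) for 48 hours at 37C. After MPER lysis, β-galactosidase reporter activity was read as FDG fluorescence (ex 480/em 540) after 30 minutes.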
uPA surface inh: inhibitors of cell surface uPA generation | cell surface uPA generation assay, qHTS | Potency, µM (top dose mostly 38.3 µM), for the others: top-dose activity change, negative = inhibition, usual class: inhibitors | hit rate 0.31% among 330,000; active = well fitted inhibition curve with a large enough effect; inconclusive = small, poorly fitted or top-dose-only effect; inactive = no such curve, though single readings can be large or run the other way; tested in mouse RAW 264.7 cells; note: potency is the fitted concentration of half-maximal effect; % is set by controls: 0 for no effect and ±100 for the full control effect; nearly all actives have a fitted effect of over 55% in size
Nrf2 ARE act: activators of Nrf2 (ARE) signaling | AREc32 ARE-luciferase reporter (MCF7-derived line), luminescence, 24 h | Potency, µM (top dose mostly 46.1 µM), for the others: at the highest dose activation, actives largely listed as activators | hit rate 0.31% among 410,000; note: potency is the fitted concentration of half-maximal effect; % of control where 0% means no effect; nearly all actives have a fitted effect of over 65% in size
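Cells of the AREc32 ARE-luciferase line are plated in OPTI-MEM containing 5% FBS and left overnight at 37 deg C. Compounds are pinned in, incubation continues 24 hr, and firefly luciferase signal is then measured.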
ALOX12 inh: ALOX12 (human) lipoxygenase inhibition | P18054 | purified 12hLO, xylenol orange hydroperoxide absorbance | Potency, µM (titrated, usually from 108 µM), without a hit: at the top dose activity change, negative = inhibition, most hits filed as inhibitors | hit rate 1.1% among 580,000 | AID 1671190; note: potency is the fitted concentration of half-maximal effect; % is set by controls: 0 for no effect and ±100 for the full control effect
Target sequence (P18054 whole entry, looked up): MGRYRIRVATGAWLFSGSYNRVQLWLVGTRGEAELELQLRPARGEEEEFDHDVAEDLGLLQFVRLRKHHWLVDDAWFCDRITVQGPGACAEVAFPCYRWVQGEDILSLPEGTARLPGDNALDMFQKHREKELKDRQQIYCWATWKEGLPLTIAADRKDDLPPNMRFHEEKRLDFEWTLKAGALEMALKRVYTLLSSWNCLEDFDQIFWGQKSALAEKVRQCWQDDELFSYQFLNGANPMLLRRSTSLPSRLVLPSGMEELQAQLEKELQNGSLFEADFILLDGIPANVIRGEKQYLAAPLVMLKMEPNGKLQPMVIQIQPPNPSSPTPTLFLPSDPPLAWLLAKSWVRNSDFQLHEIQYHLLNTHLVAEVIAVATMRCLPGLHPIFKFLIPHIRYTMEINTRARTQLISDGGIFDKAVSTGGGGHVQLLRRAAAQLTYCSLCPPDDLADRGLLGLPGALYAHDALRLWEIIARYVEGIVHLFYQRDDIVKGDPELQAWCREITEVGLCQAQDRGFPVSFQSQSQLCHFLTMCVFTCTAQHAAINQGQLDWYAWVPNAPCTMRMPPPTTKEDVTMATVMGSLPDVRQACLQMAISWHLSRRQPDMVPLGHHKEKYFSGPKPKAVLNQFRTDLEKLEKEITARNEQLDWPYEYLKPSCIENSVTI
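Purified human 12hLO (150 nM final) in 25 mM Hepes, 0.01% Triton X-100, pH 7.0 was preincubated 15 min at room temperature with compound. Then 40 uM arachidonic acid was added, 30 min. Hydroperoxide was read by Fe-XO absorbance ratio 573/405 nm.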
IL-2 act: activates IL-2 in a cell-based reporter assay; IL-2 activation reporter assay, cell-based qHTS; stimulated with anti-CD3/CD4/CD28 beads; in transgenic mouse T cells; activation, % (series mostly up to about 46 µM); hit rate 0.065% among 360,000; AID 652025; in the data active = activation above about 50%; inconclusive = mostly about 30% to 49%; note: 0% is about no effect
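Unstimulated transgenic mouse T cells preincubated 60 min with compound, then stimulated with anti-CD3/anti-CD4-coated beads plus anti-CD28 for 18 h at 37 degrees C. IL-2 response read as EGFP and DsRed fluorescence by plate cytometry.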
The depositor's hits bear a star; ? = inconclusive; . = not tested or not shown; ! = a repeat was not active; [ ] = another dose, or the depositor's remark. Hits are enriched below; roughly 1.5% of the tested compounds scored in any of these assays. Unless noted, calls come from the whole dose curve; as a rule, active = well fitted curve in the direction sought with a large enough effect; inconclusive = small, poorly fitted or top-dose-only effect, or another doubt; inactive = no such curve, though single readings can be large; an effect the other way counts as inactive or inconclusive.

SMILES	Integrin act MD	uPA surface inh	Nrf2 ARE act	ALOX12 inh	IL-2 act
Cc1c(C(=O)NCc2ccco2)oc2ccccc12	7%	2%	14µM*	-17%	-1
Cc1noc(C)c1-c1nc(N2CCN(C)CC2)c2ccccc2n1	.	.	.	18µM*	.
CCOC(=O)N1CCC(NC(=O)c2cc3c(OC)cccc3[nH]2)CC1	.	.	.	-6%	.
CNC(=S)N/N=C/c1ccc(C(C)C)cc1	-52%	-5%	2%	-21%	-1
CC(=O)Nc1ccc(Nc2nc(-c3cc4ccccc4oc3=O)cs2)cc1	-42%	-11%	5%	?	3
Cc1ccc(-n2ncc3c(NCCC4=CCCCC4)ncnc32)cc1	.	.	0%	13µM*	.
Cc1ccc(C(=O)Nc2ccc3ccccc3c2)cc1	23%	-16%	-1%[9.22 µM]	0%	-2
CCOC(CCNC(=O)CCC(=O)Nc1ccc2nc(N3CCN(C)CC3)cc(C)c2c1)OCC	10%	4%	0%	412%	1
NC(=O)c1ccsc1NS(=O)(=O)c1ccc([N+](=O)[O-])cc1	.	.	.	14µM*	.
CCOC(=O)CSC(C)C(=O)NCC1CCCCC1 (configuration not stated)	.	.	.	-24%	.
Cc1cccc(N2CCN(c3cc(C(=O)O)c4cc(NC(=O)C(C)(C)C)ccc4n3)CC2)c1	.	.	.	14µM*	.
COc1ccc(CNc2ccnc(-c3ccccc3OC)n2)c(OC)c1	.	.	.	-16%	.
COc1ccccc1-n1c(SCC(=O)Nc2ccc(C)cc2)nc(O)cc1=O	25%	-1%	0%	0.32µM*!	-2
Oc1ccc(CCNC(=S)Nc2ccc(F)cc2)cc1	.	.	.	1%	.
CCN(CC)C(=S)SC/C(=N/Nc1ccc(Br)cc1)c1ccccc1	.	.	.	7.9µM*	.
Cc1c(C)c2ccc(OCC(=O)NC3CC(C)(C)NC(C)(C)C3)cc2oc1=O	.	.	.	-9%	.
COc1ccccc1-c1nc(-c2ccccn2)no1	14%	1.4µM*	-3%	9%[57.4 µM]	-2
Cc1c(C(C)(C)C)sc(=N)n1C	.	.	.	45µM*	.
c1ccc(CN2CCCC3(CCCN(Cc4nc(COc5ccccc5)no4)C3)C2)cc1 (configuration not stated)	-13%	10%	-1%	-12%	-1
Fc1ccc(CNC(=S)NCc2ccc(F)cc2)cc1	-7%	0%	0%	?	-4
CCn1c(O)c(C=Nc2ccccc2)sc1=S	5%	2%	7%	?	4
COc1ccc(-c2nc(CC(=O)NC3CCN(Cc4ccccc4)C3)cs2)cc1OC (configuration not stated)	.	.	.	-57%	.
COc1cc(/C=C2/C(=O)NN(c3cccc(C)c3)C2=O)ccc1OC(=O)c1ccco1	20%	0%	0%	35µM*	1
CC(=O)C1=C(O)C(=O)N(c2cccc(Br)c2)C1c1ccccc1Cl (configuration not stated)	0%	2%	-1%	18µM*	2
c1ccc2sc(SSc3nc4ccccc4s3)nc2c1	.	.	.	5µM*	.
SMILES	Integrin act MD	uPA surface inh	Nrf2 ARE act	ALOX12 inh	IL-2 act
CC(=O)c1ccc(N2CCN(c3ccc(S(=O)(=O)NCCCN(C)C)cc3[N+](=O)[O-])CC2)cc1	-52%	?	3%	-19%	-1
Cc1ccc(-c2cc3n(c2)CCc2ccccc2-3)cc1	.	.	.	16µM*	.
CC(=O)NC1(C)CCN(Cc2cccc(-c3cccc(Cl)c3)c2)C1 (configuration not stated)	.	.	.	40µM*	.
O=C1Nc2ccccc2CC12CN(Cc1ccc(F)cc1)C2	.	.	.	0%[12.5 µM]	.
O=C(c1ccccc1F)N1CCC(N2C(=O)C(O)C23CCCCC3)CC1 (configuration not stated)	.	.	.	4%	.
COC(=O)C1CCN(Cc2cc(=O)oc3cc(C)c(Cl)cc23)CC1	-16%	-3%	0%	?	-4
Cc1ccc(CN(C)C(=O)c2cc(COc3cccc(C(F)(F)F)c3)on2)o1	4%	-12%	3%	40µM*	-5
Cc1ccc(-c2ccc(/C=C3\SC(N4CCOCC4)=NC3=O)o2)cc1	0%	-7%	11%	35µM*	-1
